# In PubChem BioAssay AID624417 (National Center for Advancing Translational Sciences (NCATS), 2012):
# In all, about 410,000 compounds went through this assay and about 6,400 (1.6%) were called active. Inconclusive results (about 20%) are left out. Calls follow the shape of the dose curve; as a rule, active = well fitted inhibition curve with a large enough effect; inconclusive = small, poorly fitted or top-dose-only effect; inactive = no such curve, though single readings can be large or run the other way. The list comes from a sample in which actives are over-represented; it also holds similar structures and randomly drawn compounds. A call without a number means that no potency is given here. Peptide text beside a SMILES is read from it. * marks the point of attachment. Bz = O=C(c1ccccc1)*
# Target: Glucagon-like peptide 1 receptor (Homo sapiens) (UniProt P43220)
# Experiment: qHTS of GLP-1 Receptor Inverse Agonists (Inhibition Mode); also: nearly all actives have a fitted effect of over 55% in size
# Conditions: HEK293 GLP-1R CRE-luciferase, luminescence, 24 h, GLP-1R form is constitutively active; series mostly up to 38.3 µM
# Outline: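 Constitutively active GLP-1R drives a cAMP-responsive luciferase in stably transfected HEK293 cells; test compounds are added after overnight (12 h) attachment and left 24 hr, and signal loss in luminescence marks inhibition.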
# Potency is read from the fitted curve at half-maximal effect.
# Chain of Glucagon-like peptide 1 receptor (Homo sapiens) (P43220 whole entry, looked up): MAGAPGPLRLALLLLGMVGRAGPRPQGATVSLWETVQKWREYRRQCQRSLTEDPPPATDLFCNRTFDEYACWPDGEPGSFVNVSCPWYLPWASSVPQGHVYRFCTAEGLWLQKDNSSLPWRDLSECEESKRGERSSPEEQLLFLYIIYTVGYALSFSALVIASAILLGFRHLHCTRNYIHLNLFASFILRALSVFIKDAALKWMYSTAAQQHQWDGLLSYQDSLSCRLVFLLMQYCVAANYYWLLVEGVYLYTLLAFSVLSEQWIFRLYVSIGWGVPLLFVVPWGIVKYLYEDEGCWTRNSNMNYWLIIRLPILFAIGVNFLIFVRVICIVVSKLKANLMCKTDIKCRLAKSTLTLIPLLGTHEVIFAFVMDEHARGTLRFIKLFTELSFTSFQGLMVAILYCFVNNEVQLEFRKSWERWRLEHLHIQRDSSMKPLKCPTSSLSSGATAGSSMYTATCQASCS
Compound,Potency,"activity change, negative = inhibition"
CN1CCN(C(=O)c2ccc(NC(=O)c3ccc(Br)o3)cc2)CC1,inactive,
Cc1cc(C)cc(NC(=O)CSCc2cnn(-c3ccccc3)c2-n2cccc2)c1,inactive,
CCCc1c(C)nc2scc(-c3ccc(Cl)cc3)n2c1=O,inactive,
CCC1=Nc2cc(C(=O)NCC(C)c3ccccc3)ccc2Sc2ccc(C)cc21 (centres undefined),5.01 µM (active),
Cc1ccc(S(=O)(=O)N(CCc2ccccc2)c2ccc3c(c2)C2CC3CCN2C(=O)OCc2ccccc2)cc1 (centres undefined),inactive,
CCN(CC(=O)Nc1cc(Cl)ccc1C)C(=O)CSCc1ccccc1,12.6 µM (active),
COc1cc(C=C(OC(C)=O)c2ccc3c(c2)OCO3)cc(OC)c1OC,inactive,
C[C@H](CO)N1C[C@H](C)[C@@H](CN(C)C(=O)c2cccc(F)c2)Oc2cc(-c3cncnc3)ccc2S1(=O)=O,inactive,
CN(C(=O)CC(NC(=O)c1ccccc1)(c1ccccc1)c1ccccc1)c1ccccc1,12.6 µM (active),
CCC(c1nc2ccccc2[nH]1)n1c(=O)c(-c2cccs2)nc2ccccc21 (centres undefined),10 µM (active),
COc1cccc(NC(=O)C2CCCN2C(=O)OCc2ccccc2)c1 (centres undefined),inactive,
COc1ccc([C@H]2N[C@]3(CCCN(CC4CCCCC4)C3=O)[C@H]3C(=O)N(C)C(=O)[C@@H]23)cc1,inactive,
CN1OC[C@@H]2CN(C(=O)c3ccc(-c4ccccc4)cc3)[C@H](c3ccc(-c4cccc(F)c4)cc3)C[C@@H]21,inactive,
CCc1nnc(NC(=O)c2ccco2)s1,inactive,
O=C(NC(Cc1ccccc1)C(=O)N1CCCC1C(=O)O)c1ccccc1 (stereo not drawn) (Bz-Phe-Pro-OH; configuration not given here),inactive,
Cc1cc(N)n(-c2ccc(S(=O)(=O)N3CCCC3)cc2[N+](=O)[O-])n1,inactive,
COc1ccc(NS(=O)(=O)c2cccc(C(=O)NCCc3ccc(S(N)(=O)=O)cc3)c2)cc1,inactive,
Cc1ccc(S(=O)(=O)NCCC(=O)Nc2cccc(S(N)(=O)=O)c2)cc1C,inactive,
CN(C)CCCN(C(=O)c1ccc(S(=O)(=O)N2CCCCCC2)cc1)c1nc2ccc(Br)cc2s1,3.55 µM (active),
Oc1ccc(-c2nc3ccccc3nc2-c2ccc(O)cc2O)c(O)c1,4.47 µM (active),
COC(=O)[C@]12CCCCC=C1N(Cc1ccc3c(c1)OCO3)C(=O)[C@H](CC(=O)N1CCOCC1)C2,inactive,
CN(C)CCN(C(=O)CN1C(=O)c2ccccc2C1=O)c1nc2cc3c(cc2s1)OCCO3,inactive,
O=S1(=O)CC(N2CCN(CCO)CC2)CN1Cc1cn(Cc2cccc(Cl)c2)nn1 (centres undefined),inactive,
CC1(C(=O)NS(=O)(=O)c2cccc(F)c2)CCN1C(=O)Cc1cc(F)ccc1F (centres undefined),inactive,

Compound,Potency,"activity change, negative = inhibition"
C[C@H]1CN([C@@H](C)CO)C(=O)CCCn2cc(nn2)CO[C@@H]1CN(C)C(=O)Nc1ccccc1,inactive,
O=C(Nc1cccc2cccnc12)c1cccc2c(Br)cccc12,inactive,
Cc1cccc(NS(=O)(=O)c2ccc(C)c(C(N)=O)c2)c1,inactive,
CCCCCCCCN1C(=O)[C@H](CC(=O)NCC23CC4CC(CC(C4)C2)C3)C[C@@]2(C(=O)OC)CCCCC=C12,inactive,
Cc1ccc2cccc(NC(=O)c3cccc4ccccc34)c2n1,11.2 µM (active),
COc1ccc(N2CCN(CCNC(=O)c3nnc(Cc4c(F)cccc4Cl)o3)CC2)cc1,inactive,
CCn1c(C(O)c2cc(OC)ccc2OC)nc2ccccc21 (centres undefined),inactive,
COc1cc(OC)cc(C(=O)NC2CCN(C(=O)N3c4ccccc4Sc4ccccc43)CC2)c1,10 µM (active),
N#C/C(=C(/O)COc1cccc2ccccc12)c1nc2ccccc2[nH]1,inactive,
COc1ccc(OC)c(NC(=O)C2CCCN2S(=O)(=O)c2ccc3c(c2)CC(C)N3C(C)=O)c1 (centres undefined),inactive,
COc1cccc(CNc2nc3cc(-c4csc5ccccc45)sc3c(=O)n2C)c1,inactive,
COC(=O)C1(C(=O)OC)C/C=C\CN(S(=O)(=O)c2ccccc2[N+](=O)[O-])CCC1,inactive,
CCOc1ccc(NC(=O)c2cn(C3CCCCC3)c(=O)c3c2c2ccccc2n3C)cc1,inactive,
O=C(O)C1=C(C(=O)O)C2CCC1C2,inactive,
O=C1NC[C@H](CCCCN2C[C@H](Cc3ccc(O)cc3)N(CCc3ccccc3)C(=O)C2=O)N(CCc2ccccc2)C1=O,inactive,
CCc1nc2c(OCCc3cccc(OC)c3)cccn2c1N(C)C(=O)c1ccc(C)cc1,inactive,
O=C(C[C@H]1C[C@H]2c3cc(NS(=O)(=O)c4ccc(F)cc4)ccc3O[C@H]2[C@H](CO)O1)NCc1cc(F)ccc1F,inactive,
COc1c(Cl)cc(C(=O)Nc2ccc(Cl)cn2)cc1Cl,inactive,
COc1ccc(Nc2nnc(C)c3ccccc23)cc1,inactive,
O=C(NN=Cc1ccccc1O)NN=Cc1ccccc1O,inactive,
COc1cc(C(=O)NC2CCN(Cc3ccccc3)CC2)cc(Cl)c1OC(C)C,10 µM (active),
Cc1cccc(NS(=O)(=O)c2ccc(C)c(C(=O)NCc3cccnc3)c2)c1,inactive,
Cc1c(NC(=O)CSc2nnnn2-c2ccc(C(=O)O)cc2)c(=O)n(-c2ccccc2)n1C,inactive,
CCCCn1c(CCCNC(=O)CC)nc2ccccc21,inactive,

Compound,Potency,"activity change, negative = inhibition"
CC(C)C[C@H]1CN([C@@H](Cc2ccccc2)CN2CCC[C@@H]2CN2C(=O)C(=O)NC[C@@H]2Cc2ccc(O)cc2)C(=O)C(=O)N1CCc1ccccc1,inactive,
C[C@H](CO)N1C[C@H](C)[C@@H](CN(C)Cc2ccc3c(c2)OCO3)OCc2cnnn2CCCC1=O,inactive,
CC1CN(c2nc(Nc3ccccc3)nc(N)c2[N+](=O)[O-])CC(C)O1 (centres undefined),inactive,
O=C(OCCOc1ccccc1Cl)c1cc(S(=O)(=O)N2CCCCC2)ccc1N1CCOCC1,4.47 µM (active),
CC(OC(=O)c1cccnc1Cl)C(=O)NC1CCCCC1 (centres undefined),inactive,
COC(=O)c1ccc2nc(-c3ccc(Cl)cc3)c(Cc3cccc(F)c3)n2c1,inactive,
COc1ccc(C(CNC(=O)COc2ccccc2OC)N2CCCCC2)cc1 (centres undefined),inactive,
CCCCNC(=O)N(O)C1N(/N=C/c2ccccc2O)C(=S)SC1(C)C (centres undefined),11.2 µM (active),
CCN1C(=O)[C@H]2[C@@H](c3ccc(-c4ccc(OC)cc4)cc3)N[C@@](Cc3ccccc3)(C(=O)OC)[C@H]2C1=O,inactive,
O=C1NC[C@H](CCCCN2CCN(CCc3ccccc3)C(=O)C2=O)N(CC2CCCCC2)C1=O,inactive,
CN(Cc1ccccc1F)C(=O)C(Cc1ccccc1)NC(=O)c1ccccc1 (centres undefined),11.2 µM (active),
N#CCCC(C#N)(c1cccnc1)N1CCOCC1 (centres undefined),inactive,
Cc1ccc(CN2CCc3nc(N4CCN(C)CC4)ncc3C2)cc1,7.94 µM (active),
O=C1NC[C@@H](CCCCN2CCN(CCc3ccc(O)cc3)C(=O)C2=O)N(CC2CCCCC2)C1=O,inactive,
COc1ccc(CNCCCO)cc1OC,inactive,
Cc1cc(C)c(NC(=O)C[N+](C)(C)CC(O)COc2cccc3ccccc23)c(C)c1 (centres undefined),inactive,
CCCCCCN1C[C@@H](O)[C@H](n2cc(COC(=O)c3ccccc3)nn2)C[C@@H]1c1ccc(Cl)cc1,inactive,
CC1=C(C(=O)N2CCOCC2)CC(CC(=O)NCc2cccs2)C(=O)N1CCCN1CCCC1=O (centres undefined),inactive,
CC1CN(C(=O)c2cccc(NS(=O)(=O)c3ccc(Br)cc3)c2)CC(C)O1 (centres undefined),inactive,
C[C@H](CO)N1C[C@H](C)[C@@H](CN(C)C(=O)C2CCCCC2)OCc2cnnn2CCCC1=O,inactive,
CCn1c(SCC(=O)NC2CCCC2)nnc1-c1ccoc1C,inactive,
CSc1ncccc1C(=O)NCC(c1ccco1)N1CCCCC1 (centres undefined),inactive,
CC(Sc1ccc(S(=O)(=O)N2CCN(C)CC2)cn1)C(=O)NC1CCCC(C)C1C (centres undefined),inactive,
COc1ccc(OC)c(CN2C(=O)CCC2(C)c2nnnn2Cc2ccccc2)c1 (centres undefined),inactive,

Compound,Potency,"activity change, negative = inhibition"
C[C@H]1NS(=O)(=O)c2cc(Cl)ccc2O[C@@H]1c1ccccc1,inactive,
CC(C)n1cnc2c(Nc3cccc(Cl)c3)nc(N(CCO)CCCO)nc21,10 µM (active),
O=C(OCC(=O)N1CCCCCC1)c1cccc(Cl)c1Cl,inactive,
O=S(=O)(c1ccc2ccccc2c1)N1CCN(S(=O)(=O)N2CCOCC2)CC1,inactive,
CCCN(CC1COc2ccccc2O1)C(=S)Nc1ccc(C)cc1 (centres undefined),11.2 µM (active),
O=S(=O)(Cc1ccccc1)c1nc2ccccc2n1Cc1ccccn1,,0.0124% [at 7.66 µM] (inactive)
CCOC(=O)/C(=N\Nc1cc(Cl)ccc1Cl)N1CCN(C)CC1,10 µM (active),
CCSc1nsc(NC(=O)Nc2ccccc2OC)n1,11.2 µM (active),
CCNC(=S)Nc1cccc(Cl)c1C,inactive,
COc1ccc(S(=O)(=O)N(C)C)cc1NC(=O)COC(=O)c1n[nH]c2ccccc12,inactive,
Cc1nc(N2CCN(c3ccccn3)CC2)c2c(C)c(C(=O)Nc3ccc(F)cc3)sc2n1,inactive,
COc1ccc([C@H]2N[C@]3(CCCN(Cc4ccco4)C3=O)[C@H]3C(=O)N(C)C(=O)[C@@H]23)cc1,inactive,
CCN1C(=O)[C@H]2[C@@H](c3ccc(C)cc3)N3C(=O)N(c4cccc(Br)c4)C(=O)[C@@]3(CC)[C@H]2C1=O,inactive,
CCOC(=O)[C@]12CCCC=C1N(CCC1=CCCCC1)C(=O)[C@H](CC(=O)NCCCOC)C2,inactive,
Brc1ccc2nc(-c3ccccc3)c(Cc3ccccc3)n2c1,inactive,
O=C(CCN1CCCCC1)Nc1ccc(F)c(F)c1,inactive,
COc1ccccc1N(C)S(=O)(=O)c1ccc(C(=O)N2CCC(C(N)=O)CC2)cc1,inactive,
O=C(NC1CCCC1)C1c2ccccc2OCC(=O)N1CC(F)(F)F (centres undefined),inactive,
Cc1cccc(NS(=O)(=O)c2ccc(C)c(C(=O)NCC(c3ccccc3)N(C)C)c2)c1 (centres undefined),3.98 µM (active),
Cc1ccccc1OCC(=O)Nc1ccc(N2CCN(C(=O)C(C)C)CC2)c(Cl)c1,3.98 µM (active),
COc1ccc(OC)c(C(=O)NC2CCCc3c2cnn3-c2cc(C)cc(C)c2)c1 (centres undefined),10 µM (active),
CC1(C(=O)O)CCN1C(=O)/C=C/c1ccccc1 (centres undefined),inactive,
